# About 83,000 compounds went through this panel and 20% of them were active in at least one assay; those are over-represented in the sample as a whole.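 Treatment: one concentration, 48 hours, 96-well format. Scoring: percent growth, with anything below 10 considered active.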 Values without a mark were called inactive. The source made the active and inactive calls.
# What was measured:
# Test in all cases: NCI-60 one-dose screen, 48 h (100 = growth as untreated, 0 = no growth, -100 = all killed)
# HCT-15 colon = settings: 10 µM unless noted
# HT29 colon = settings: 10 µM unless noted
# SNB-75 CNS = settings: 10 µM unless noted
# U251 CNS = settings: 10 µM unless noted
# PC-3 prostate = settings: 10 µM unless noted
# SK-MEL-5 melanoma = settings: 10 µM unless noted
# UACC-62 melanoma = settings: 10 µM unless noted
# LOX IMVI melanoma = settings: 10 µM
# SK-MEL-28 melanoma = settings: 10 µM unless noted
# SK-MEL-2 melanoma = settings: 10 µM unless noted
# EKVX NSCLC = settings: 10 µM unless noted
# UO-31 renal = settings: 10 µM unless noted
# TK-10 renal = settings: 10 µM unless noted
# ACHN renal = settings: 10 µM unless noted
# CAKI-1 renal = settings: 10 µM unless noted
# A498 renal = settings: 10 µM unless noted
# CCRF-CEM leukemia = settings: 10 µM unless noted
# MOLT-4 leukemia = settings: 10 µM unless noted
# SNB-19 CNS = settings: 10 µM unless noted
# SN12C renal = settings: 10 µM unless noted
SMILES,growth (HCT-15 colon),growth (HT29 colon),growth (SNB-75 CNS),growth (U251 CNS),growth (PC-3 prostate),growth (SK-MEL-5 melanoma),growth (UACC-62 melanoma),growth (LOX IMVI melanoma),growth (SK-MEL-28 melanoma),growth (SK-MEL-2 melanoma) [%],growth (EKVX NSCLC),growth (UO-31 renal),growth (TK-10 renal),growth (ACHN renal),growth (CAKI-1 renal),growth (A498 renal),growth (CCRF-CEM leukemia),growth (MOLT-4 leukemia),growth (SNB-19 CNS),growth (SN12C renal)
CC(C)Sc1nc(NCCc2c[nH]c3ccccc23)c(C#N)c(-c2ccccc2)n1,-19.9% (active),-30.6% (active),60.6%,15.5%,12.6%,-6.58% (active),79.4%,-68.7% (active),81.5%,68.7,18%,32.1%,67.4%,33%,34.3%,23.4%,8.66% (active),5.18% (active),–,–
NS(=O)(=O)c1ccc(-n2cc(-c3cccc(NC(=O)c4cc(N5CCOCC5)cc(C(F)(F)F)c4)c3)nn2)cc1,105%,103%,33.1%,7.62% (active),70.6%,–,41.1%,46.8%,–,61.9,70.5%,80.3%,86.3%,80.4%,57%,104%,93.9%,–,40.8%,35.1%
CCCSc1nc(NCCc2c[nH]c3ccccc23)c(C#N)c(-c2ccccc2)n1,27.3%,30.3%,87.7%,44.6%,35%,41.6%,76.3%,53.3%,97.4%,75,35.7%,64.5%,107%,78.2%,57.1%,82.5%,40.4%,44.7%,–,–
CC(=O)OC[C@@]1(C)C2CC[C@]3(C)C(CC=C4C5CC(C)(C)CC[C@]5(C(=O)Nc5ccc(Br)cc5)CC[C@]43C)[C@@]2(C)C[C@@H](OC(C)=O)[C@@H]1OC(C)=O (some centres undefined),30.6%,27%,56.1%,38.5%,35.5%,8.44% (active),44.1%,12.2%,72.3%,42.2,32.8%,37.2%,45.7%,39%,42%,64.3%,28.7%,38%,–,–
COc1ccc(C(=O)Nc2n[nH]c(Nc3ccccc3)c2C#N)cc1,102%,112%,112%,111%,111%,–,99.6%,98.3%,103%,–,90.1%,90.7%,99.9%,99.3%,103%,108%,114%,–,99.5%,110%
O=C(c1ccccc1)C(c1c[nH]c2ccccc12)c1c[nH]c2ccccc12,13%,22.9%,72.4%,59.9%,38.6%,92.5%,60.4%,-48.4% (active),76.9%,71.9,76.5%,45%,142%,53.5%,31.6%,98.1%,3.87% (active),16.5%,–,49%
O=C1N/C(=N\c2nccs2)S/C1=C\C=C/c1ccccc1,28.1%,25.5%,83.5%,8.95% (active),46.6%,–,-24% (active),28.3%,–,37.7,27.5%,25.5%,34.5%,23.5%,35.1%,57.2%,–,–,26.6%,39.2%
C#CCOc1ccc(/C=N/Nc2nc(-c3ccc(Cl)cc3)cs2)cc1OC,45.7%,69.3%,80.1%,64.6%,29.9%,6.66% (active),54.7%,58.6%,79.5%,38,59.5%,52.5%,131%,68.6%,52.6%,69.8%,36.2%,21.7%,–,67.7%
O=C(NNc1nc2cc(F)ccc2n2c(CN3CCCCC3)ccc12)c1cnccn1,-52.4% (active),8.19% (active),-9.76% (active),-84.8% (active),-18.3% (active),–,-35.2% (active),-69.7% (active),-57.4% (active),–,-78.2% (active),-72.2% (active),-92.7% (active),-98.3% (active),-79.5% (active),-87.9% (active),-16.2% (active),–,-8.81% (active),1.01% (active)
O=c1[nH]c2ccccc2cc1CSc1cccc(Nc2nccc(-c3ccc4ccccc4c3)n2)c1,65.1%,81.8%,84.6%,81.9%,71%,63.8%,95.2%,87.4%,106%,98.3,95.4%,73.4%,79.9%,95.5%,81.2%,106%,46.8%,65.9%,–,–
COc1cc2oc(-c3cccc(NC(=O)[C@H](CC(N)=O)NC(=O)OC(C)(C)C)c3)cc(=O)c2c(OC)c1OC,99.8%,97.8%,95.9%,90.1%,75.8%,87.6%,82%,81.5%,94%,103,99.1%,80.1%,118%,80.7%,84.5%,93.8%,54.5%,65.1%,–,96.9%
Cc1cccc(NC(=O)[C@]23CCC(C)(C)CC2C2=CCC4[C@@]5(C)C[C@@H](O)[C@H](O)[C@@](C)(CO)C5CC[C@@]4(C)[C@]2(C)CC3)c1 (some centres undefined),-5.5% (active),-56.1% (active),43.7%,27.8%,13.3%,-90.7% (active),20.3%,-75.2% (active),32.5%,32.2,11.5%,14.3%,52.9%,1.52% (active),22.8%,-11.3% (active),15.8%,5.2% (active),–,–
CC(=O)N1CCN(Cc2ccc3c(NNC(=O)c4cnccn4)nc4cc(F)ccc4n23)CC1,30.3%,35.9%,65.7%,13.1%,40.9%,–,9.03% (active),10.3%,30.4%,–,16.2%,10.6%,30.3%,11%,13.1%,50.2%,9.27% (active),–,25.4%,21.4%
O=C(Cn1c2c(sc1=O)[C@H]1[C@@H](O)[C@@H](O)[C@H](O)[C@@H]1CS2)N1CCOCC1,107%,106%,82.3%,99.2%,–,102%,101%,–,107%,100,100%,91.1%,–,102%,94.7%,99.3%,–,118%,103%,102%
Cc1cc2nc3c([nH]c2cc1C)c1ccc(=O)cc1n3CCN(C)C,19.3%,23.4%,63.2%,40%,–,41.5%,65.8%,–,–,73.4,76.7%,12.5%,105%,20.4%,19.9%,111%,–,5.98% (active),38.2%,37.7%
Nc1cccc(SCc2cc3ccccc3[nH]c2=O)c1,43.3%,65.7%,83.1%,64.1%,63%,-4.45% (active),4.09% (active),9.48% (active),61.6%,56.4,43.4%,39.1%,64.3%,17.6%,34.2%,69.7%,33%,36.1%,–,–
CN(C)c1ccnc(NCCCSC(c2ccccc2)(c2ccccc2)c2ccccc2)c1,10.7%,-51.8% (active),63.1%,6.61% (active),7.71% (active),-98.4% (active),28.6%,47.9%,-77.3% (active),43,35.5%,28.9%,74.4%,53.3%,30.8%,89.6%,-26.3% (active),-8.29% (active),–,–
